The list is not random: actives were taken first. Their share in the collection is about 4.6%.
Mdm2-MdmX inh – inhibitors of human Mdm2-MdmX association, primary screen, cell-based, luminescence, split luciferase, SaOS-2, uHTS | Protein Mdm4 (Homo sapiens) + E3 ubiquitin-protein ligase Mdm2 (Homo sapiens), … | SaOS-2 split-luciferase Mdm2/MdmX complementation | inhibition, % at 8 µM | hit rate 3% among 330,000 | AID 485346, 2010;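 active = inhibition of at least 50% at 8 µM in the primary screen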
CF NFkB inh – inhibitors of PAF-induced NF-kB signaling, primary screen, cell-based, GFP fluorescence, uHTS | KKLEB NF-kB-GFP reporter, GFP fluorescence overnight | inhibition, % at 5 µM | hit rate 0.86% among 360,000 | AID 588850, 2011;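 active = at least 50% inhibition at 5 µM, scaled per plate between neutral and stimulator controls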;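 note: PAF is a Pseudomonas aeruginosa culture filtrate used as stimulus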
HIF-2a block – HIF-2a reporter inhibitors, primary screen, luminescence, 786-0 RCC cells; inhibition, % at 18.8 µM; AID 624352, 2012; hit rate 0.72% among 360,000; 786-0 RCC cells HIF-2a reporter, luciferase luminescence, overnight;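 active = inhibition of the luminescence signal of 40% or more relative to plate controls, in a single-dose primary screen at 18.75 µM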
Peg3 prom inh-1 – Peg3 promoter-driven luciferase inhibitors, primary screen, cell-based, HeLa, luciferase luminescence. hit rate 1.7% among 360,000. HeLa PEG-Prom luciferase reporter, overnight. inhibition, % at 20 µM;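 active = inhibition of at least 50% at 20 µM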
KKLEB cytotox – cytotoxicity in KKLEB CF airway cells, primary screen, cytotoxicity control for CF NF-kB inhibitor project, cell-based, uHTS, fluorescence assay plates; KKLEB CF airway cells viability, ATPlite luminescence, overnight; hits give low values; cells stimulated with P. aeruginosa culture filtrate; activity change (cytotoxicity), % at 5 µM; hit rate 0.36% among 360,000;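 active = corrected activity change at or below -50% at 5 µM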
ABHD5 PLIN5 PPI – ABHD5-PLIN5 interaction inhibitors, primary screen, cell lysate, split luciferase complementation, luminescence; Split G. princeps luciferase complementation, 4 h; Perilipin-5 (Homo sapiens) + 1-acylglycerol-3-phosphate O-acyltransferase ABHD5 (Homo …; hit rate 0.78% among 360,000; inhibition, % at 4 µM; AID 602281, 2012;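 active = inhibition above the mean inhibition across every tested compound plus 3 SD, cut at about 22% in these data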
Mdm2 MdmX conf – Mdm2-MdmX complex disruptors, retested hits, confirmation, luminescence, single concentration. inhibition, % at 8 µM. Mdm2-MdmX binding, luminescent assay. shares compounds with Mdm2-MdmX inh. AID 489028, 2010. hit rate 55% among 10,000; in the data active = inhibition above about 40%
Full FLuc ctr – full-length luciferase signal inhibition, confirmation, counter-screen for Mdm2/MdmX interaction inhibitor project, cell-based, single concentration, SaOS-2; shares compounds with Mdm2-MdmX inh; SaOS-2 full-length luciferase counterscreen, luminescence; inhibition, % at 8 µM; hit rate 77% among 6,200;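 active = mean inhibition at 8 µM reaching about 37%, which flags the compound as non-specific, limit read from the data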;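 note: p53-null SaOS-2 cells with luciferase driven by a doxycycline-inducible promoter; compound on cells about two nights before reading with doxycycline added after day one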
Peg3 prom inh-2 – Peg3 promoter reporter inhibitors, retest, confirmation, cell-based, HeLa, luciferase reporter, single concentration. shares compounds with Peg3 prom inh-1. HeLa PEG-Prom luciferase reporter, luminescence, overnight. inhibition, % at 20 µM. hit rate 84% among 1,300. AID 602417, 2012;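 active = at 20 µM dose, 40% or more inhibition averaged across four replicates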
Of the large screens only hits and unclear results are named; the others gave an inactive call (follow-up assays come after a bar, where shown).

CCCNC(=O)C1CC(c2ccccc2C(F)(F)F)=NO1 (configuration not stated)	none
O=C(NCCCN1CCOCC1)c1cc(-c2ccccc2)nc2ccccc12	none
OCCNc1c2ccccc2nc2ccccc12	Mdm2-MdmX inh 61, Peg3 prom inh-1 98 | Mdm2 MdmX conf 56 | Full FLuc ctr 37 | Peg3 prom inh-2 95
N=c1n(CCN2CCCC2)c2ccccc2n1CC(O)c1ccc(Cl)c(Cl)c1 (configuration not stated)	Mdm2-MdmX inh 96, Peg3 prom inh-1 115 | Mdm2 MdmX conf 99 | Full FLuc ctr 104 | Peg3 prom inh-2 98
CC(OC(=O)C1CCCC1)C(=O)Nc1ncc(Cl)cc1Cl (configuration not stated)	none
COc1ccc(/C=N/n2c(=O)[nH]c3c([nH]c4ccc(Br)cc43)c2=O)cc1CN1CCOCC1	none
CCOC(=O)C1=CCC(c2ccccc2)N(S(=O)(=O)c2ccccc2C)C1 (configuration not stated)	none (no result: Mdm2-MdmX inh)
CSCCC(NC(=O)c1ccccc1Br)C(=O)N1CCCC(C(F)(F)F)C1 (configuration not stated)	none
COc1cc(NC(=S)NC(=O)c2cc(C)cc(C)c2)ccc1NC(=O)c1cccs1	none
Fc1ccc([C@@H]2CCNC[C@H]2COc2ccc3c(c2)OCO3)cc1	Mdm2-MdmX inh 51, Peg3 prom inh-1 66 | Mdm2 MdmX conf inactive | Full FLuc ctr 56 | Peg3 prom inh-2 62
CC(C)n1cc(CN2CCC(C(=O)Nc3cccc(-c4cccc(Cl)c4)c3)CC2)cn1	Mdm2-MdmX inh 99, Peg3 prom inh-1 111 | Mdm2 MdmX conf 47 | Full FLuc ctr 66 | Peg3 prom inh-2 98
CC(=O)NC(c1ccc(C(C)C)cc1)c1ccc2cccnc2c1O (configuration not stated)	Mdm2-MdmX inh 81, Peg3 prom inh-1 57 | Mdm2 MdmX conf 83 | Full FLuc ctr inactive | Peg3 prom inh-2 70
Cc1ccc(S(=O)(=O)N2CCCCC2)cc1C(=O)N(C)CC(=O)Nc1ccc(Cl)c(C(F)(F)F)c1	Mdm2-MdmX inh 55, Peg3 prom inh-1 53 | Mdm2 MdmX conf 68 | Full FLuc ctr 49 | Peg3 prom inh-2 56
NS(=O)(=O)c1ccc(NC(=O)COc2ccc(S(=O)(=O)N3CCCC3)cc2)cc1	none
COc1cccc(C(=O)c2sc(NC(C)C)nc2N)c1	Mdm2-MdmX inh 76, CF NFkB inh 78, Peg3 prom inh-1 105 | Mdm2 MdmX conf 44 | Full FLuc ctr 111 | Peg3 prom inh-2 76
CCOC(=O)C1=C(C)NC(=S)NC1c1ccc(OC(=O)c2ccco2)cc1 (configuration not stated)	none
COc1ccc2c(c1)[nH]c1c(=O)n(/N=C/C3C(C)C=C(C)CC3C)c(=O)[nH]c12 (configuration not stated)	Mdm2-MdmX inh 69, Peg3 prom inh-1 58 | Mdm2 MdmX conf inactive | Peg3 prom inh-2 45
CC1CCCC(C)N1CCCNC(=O)Cn1c(=O)c2cccn2c2cccnc21 (configuration not stated)	none
CC(=O)Nc1ccc(S(=O)(=O)N[C@@H](C)C(=O)OCC(=O)NC2CCCC2)cc1	none
CC1CCCN(c2ncnc3c2cnn3-c2ccc(Cl)cc2)C1 (configuration not stated)	Mdm2-MdmX inh 96, HIF-2a block 82, Peg3 prom inh-1 73, KKLEB cytotox -64 | Mdm2 MdmX conf 95 | Full FLuc ctr 42 | Peg3 prom inh-2 86
N#C/C(=C\c1ccc(OCc2ccc(C(=O)O)cc2)cc1)C(=O)N1CCOCC1	Mdm2-MdmX inh 55, Peg3 prom inh-1 71 | Mdm2 MdmX conf 44 | Full FLuc ctr inactive | Peg3 prom inh-2 76
COc1ccc2c(c1)OC[C@H]1[C@H]2N2C(=O)CN(Cc3ccccc3)C(=O)[C@@]2(C)[C@H]1c1ccccc1	none (no result: Mdm2-MdmX inh)
COc1cccc(C(C)(O)c2nc(-c3cccs3)cs2)c1 (configuration not stated)	none (no result: Mdm2-MdmX inh)
C[C@@]12C(=O)Nc3cc(Cl)ccc3C(=O)N1[C@H]1c3cc(Cl)ccc3OC[C@@H]1[C@@H]2c1ccccc1	Mdm2-MdmX inh 61, Peg3 prom inh-1 56 | Mdm2 MdmX conf inactive | Peg3 prom inh-2 57
O=C(N/N=C/c1ccc(Cl)c([N+](=O)[O-])c1)c1cc(-c2ccc3c4c(cccc24)CC3)n[nH]1	Mdm2-MdmX inh 100, Peg3 prom inh-1 111 | Mdm2 MdmX conf 91 | Full FLuc ctr 61 | Peg3 prom inh-2 55
CCN(CC)CC(=O)N1c2ccccc2Sc2ccccc21	none
C/C(=N\NC(=O)c1cc(C2CC2)nc2ccccc12)c1ccc(O)cc1O	Mdm2-MdmX inh 75, Peg3 prom inh-1 56 | Mdm2 MdmX conf 78 | Full FLuc ctr 38 | Peg3 prom inh-2 65
O=C(COC(=O)Cc1ccc(Cl)cc1)NC1CCCC1	none
Oc1ccc(C[C@H]2CNCCN2CCc2cc(C(F)(F)F)cc(C(F)(F)F)c2)cc1	Mdm2-MdmX inh 58, Peg3 prom inh-1 58 | Mdm2 MdmX conf inactive | Peg3 prom inh-2 82
Cc1nn(-c2cc(N3CCCCCC3)ccc2[N+](=O)[O-])c(=O)c2ccccc12	none
C/C(=N\NC(=O)c1nnn(-c2nonc2N)c1CN(C)c1ccccc1)c1ccccc1O	Mdm2-MdmX inh 69, Peg3 prom inh-1 51 | Mdm2 MdmX conf 76 | Full FLuc ctr inactive | Peg3 prom inh-2 71
CC(=O)Nc1ccc(Nc2nc(C)c([N+](=O)[O-])c(Nc3ccccc3)n2)cc1	Mdm2-MdmX inh 58, Peg3 prom inh-1 64 | Mdm2 MdmX conf inactive | Peg3 prom inh-2 56
NC(N)=N/N=C/c1ccc(OCc2ccccc2)c(OCc2ccccc2)c1	Mdm2-MdmX inh 96, Peg3 prom inh-1 103, KKLEB cytotox -53 | Mdm2 MdmX conf 67 | Full FLuc ctr 65 | Peg3 prom inh-2 99
CC(C)c1nnc(NC(=O)CC(=O)Nc2ccccc2C(=O)O)s1	Mdm2-MdmX inh 67, Peg3 prom inh-1 57 | Mdm2 MdmX conf 47 | Full FLuc ctr 74 | Peg3 prom inh-2 inactive

From PubChem
